Results on 27 molecules are retold here after PubChem BioAssay.

Activity calls are given as the source filed them.

A short description of this assay: optical density shifts of acrAB sulA E. coli – strain DRC41, OD650, 48 h, E. coli filamentation inducer project, primary screen (AID 1152).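 Also: E. coli MC1000 strain DRC41 lacking acrAB efflux pump and sulA.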 As to conditions: higher = more signal, called active from +8 up or from −8 down.
In the case of `COC(=O)CC=C[C@@H](C)[C@@H](C=NOC(C)CN1CCCCc2nc(C)c(C)cc21)OC` (some centres not stated), the z-score is -0.0952 (inactive).
Turning to `CCOC(=O)[C@H](CC(C)C)NC(=O)CCC1CC(OC(=O)NCc2ccc3c(c2)OCO3)CC2(CCCC(COC(=O)NCCc3ccc(Cl)cc3)O2)O1` (some centres not stated), the z-score is 0.386 (inactive).
The value for `CC(CCN1CCc2nc(-c3ccccc3)c(-c3ccccc3)cc2C1)=NO[C@H](C)c1cn([C@H](CO)Cc2ccccc2)nn1` was -1.52 (inactive).
Next, `CC(CCC(=O)OC[C@H]1O[C@H](C#Cc2ccccc2)C=C[C@@H]1Oc1ccc(C)cc1)=NO[C@H](C)c1cn([C@@H]2COC[C@H]2O)nn1`: -0.6 (inactive); `CC(CCN1CCc2nc(-c3ccccc3)c(-c3ccccc3)cc2C1)=NOC(C)CN1CCCc2nc(C)c(C)cc21` (configuration not stated): -0.115 (inactive); `CCC1=NOC(CCC2CC(OC(=O)NCc3cccc4c3OCO4)CC3(CCCC(COC(=O)NCCc4ccc(Cl)cc4)O3)O2)C1` (configuration not stated): 0.13 (inactive).
The value for `CCOC(=O)CCN1C(=O)[C@H]2[C@@H]3C(=CC[C@H]2C1=O)C(=O)[C@H]1O[C@H]1[C@H]3O` was 0.244 (inactive); that for `CON=C(C)CCC(=O)OC[C@H]1O[C@H](C#Cc2ccccc2)C=C[C@@H]1Oc1ccc(C)cc1` was -2.47 (inactive).
Take `Cc1cc2c(nc1C)CCCCN2CC(O)CN1CCCc2nc(-c3ccc(Br)cc3)ccc21` (configuration not stated): the z-score was 0.453 (inactive).
Next, `COC(=O)[C@H](C)NC(=O)CCC1CC(OC(=O)NCc2cccc3ccccc23)CC2(CCCC(COC(=O)NCCc3ccccc3OC)O2)O1` (some centres not stated): -0.731 (inactive); `CC#CCOCCC=C1c2ccccc2[C@@H](OC)[C@@H]1C`: 0.673 (inactive); `CCO[C@H](c1cc(OC)cc([N+](=O)[O-])c1OC)[C@H](C)[C@@H](OC)[C@H](C)C=CCC(=O)OC`: -0.321 (inactive).
Turning to `O=C1[C@H]2[C@H]3[C@H](O)[C@H](O)CC(=NOC[C@@H](O)COCc4ccco4)[C@@H]3CC[C@H]2C(=O)N1c1cccc(Oc2ccccc2)c1`, the z-score was -1.26 (inactive).
Next, `COC(=O)[C@@H]1CC[C@H](C)[C@@H](c2ccc(Br)cc2)N1C[C@@H](O)CN=[N+]=[N-]`: -1.67 (inactive); `CCOC(=O)[C@H](Cc1ccccc1)NC(=O)CCC1CC(OC(=O)NCc2cccc3ccccc23)CC2(CCCC(COC(=O)NCC3CCCCC3)O2)O1` (some centres not stated): 0.0278 (inactive); `C#CCCCON=C1[C@H]2CCn3c(=O)n([C@@H](CC)c4ccccc4)c(=O)n3[C@H]2[C@H](O)[C@@H]2O[C@H]12`: -1.02 (inactive).
As to `C[C@@H]1C=CCC(=O)OC[C@H](C)C(=O)N[C@@H](Cc2ccccc2)C(=O)OC1`, the z-score is -0.596 (inactive).
The value for `Cc1ccc2[nH]c3nc(CCCn4ccnc4-c4ccccc4)nnc3c2c1` was 0.369 (inactive); that for `CC(CCN1CCc2nc(-c3ccccc3)c(-c3ccccc3)cc2C1)=NO[C@@H](C)c1cc(-c2c(C)cc(C)cc2C)no1` was -1.03 (inactive).
The value for `O=C1[C@H]2CCn3c(=O)n(Cc4cc5c(cc4Cl)OCO5)c(=O)n3[C@H]2[C@H](O)[C@@H]2O[C@H]12` was 0.709 (inactive); that for `CCCNC(=O)OC[C@H]1O[C@H](CCON=C[C@@H](NS(=O)(=O)c2ccc(C)cc2)[C@H](C)C=CCC(=O)OC)C=C[C@@H]1Oc1ccc(OC)cc1` was 0.0368 (inactive); that for `CCN1C(=O)[C@H]2[C@H]3[C@H](O)[C@H](O)CC(=NOCC[C@@H]4C=C[C@H](OC(C)=O)[C@@H](COC(C)=O)O4)[C@@H]3CC[C@H]2C1=O` was -0.405 (inactive).
Turning to `COc1ccc(O[C@H]2C=C[C@@H](c3ccccc3)O[C@@H]2COC(=O)CCC(C)=NOC[C@@H](O)COCc2ccco2)cc1`, the z-score was -1.45 (inactive).
Next, `CC(C)[C@@H](OCc1ccccc1)[C@H](C)C=NOC[C@@H](O)[C@H]1O[C@@H]2OC(C)(C)O[C@@H]2[C@H]1O`: -1.74 (inactive); `O=C1C2=CC[C@H]3C(=O)N(Cc4ccccc4)C(=O)[C@H]3[C@H]2[C@H](O)[C@@H]2O[C@H]12`: -0.536 (inactive); `COC(=O)[C@H](C)NC(=O)CCC1CC(OC(=O)NCc2ccc3c(c2)OCO3)CC2(CCCC(COC(=O)NCc3ccccc3)O2)O1` (some centres not stated): 1.07 (inactive).
Regarding `CC(C)CON=C1C[C@@H](O)[C@@H](O)[C@@H]2[C@@H]3C(=O)N(Cc4ccccc4)C(=O)[C@@H]3CC[C@H]12`, the z-score was -1.41 (inactive).
